# DT40 TDP1 no CPT: qHTS for Inhibitors of human tyrosyl-DNA phosphodiesterase 1 (TDP1): qHTS in cells in absence of CPT | DT40 Tdp1-/- hTDP1 cells, no CPT, ATP luminescence, 48 h | Potency, µM (series often up to 46.2 µM), without a hit: at the top dose activity change, negative = growth inhibition, hits mostly inhibitors | 420,000 tested, 15% active; further: potency means the concentration at half of the fitted maximal effect; nearly all actives have a fitted effect of over 55% in size
#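 Chicken DT40 Tdp1-/- cells complemented with human TDP1, screened without camptothecin (DMSO vehicle only), 400 cells/well. Compounds pin-transferred, cells incubated at 37 °C for at least 48 hr. Growth read as ATP-dependent luminescence (CellTiter-Glo, 30 min at RT).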
# TDP1 cell CPT: growth inhibition of DT40 Tdp1-/-;hTDP1 cells with camptothecin (screen for TDP1 inhibitors). chicken DT40 Tdp1-/-;hTDP1 cells + 20 nM CPT, ATP luminescence, 48 h. Potency, µM (titrated, usually from 46.2 µM), without a hit: at the highest dose activity change, negative = growth inhibition, usual class: inhibitors. 420,000 tested, 12% active; further: potency means the concentration at half of the fitted maximal effect; nearly all actives have a fitted effect of over 55% in size
#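 Chicken DT40 Tdp1-/- cells complemented with human TDP1, 400 cells/well, exposed to compounds plus 20 nM camptothecin for at least 48 h at 37 C; viability read as ATP content by CellTiter-Glo luminescence.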
# HT1080 IDH1KD tx: toxicity to HT-1080 IDH1 knockdown cells (counter line); 360,000 tested, 2% active; HT-1080 IDH1 knockdown viability, ATP luminescence, 48 h; Potency, µM (series often up to 46.1 µM), for the others: at the highest dose activity, negative = toxicity, actives largely listed as cytotoxic;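 further: potency means the concentration at half of the fitted maximal effect; 0% = DMSO wells and -100% = cell-free medium wells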
#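 Using the IDH1-knockdown HT-1080 line run in the same batch and compound series as the NT line, viability after 48 h at 37 °C was determined by CellTiter-Glo luminescence and expressed as % activity.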
# HT1080NT lethal: kills 2HG-producing HT-1080-NT fibrosarcoma cells; HT-1080-NT fibrosarcoma viability, CellTiter-Glo ATP luminescence, 48 h; Potency, µM (titrated, usually from 46.1 µM), inactives show top-dose activity, negative = less viability, hits mostly cytotoxic; 360,000 tested, 1.6% active;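 further: NT is the 2HG producing partner of a matched IDH1 knockdown line; potency means the concentration at half of the fitted maximal effect; 0% = DMSO-treated cells and -100% = media-only wells without cells; nearly all actives have a fitted effect of over 55% in size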
#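 750 cells/well, RPMI + 5% FBS; 2 h settle, compound pin-transfer, 48 h at 37 degrees C. CellTiter-Glo 10 min RT, luminescence. Normalized to DMSO and media-only wells.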
# IL1B secr inh: inflammasome signaling inhibition, IL-1 beta readout; 360,000 tested, 4.7% active; THP-1 LPS/ATP IL-1B secretion, AlphaLISA, 16 h; stronger effect = lower value; AID 743279; activity change, % at 57.5 µM; in the data active means activity change below about -50%; inconclusive means mostly about -30% to -49%
#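 THP-1 cells pretreated 1 hr with compounds (up to 57.5 uM final), then stimulated with LPS (250 ng/mL final) plus ATP (1.25 mM final); secreted IL-1B measured by AlphaLISA after 16 hr, decreased signal indicating inhibition.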
# ELG1 repair inh: ELG1-dependent DNA repair inhibition; HEK293T ELG1-luciferase reporter, luminescence, 16 h; DNA damage induced by 5-fluorouridine; Potency, µM (doses to about 46.1 µM), without a hit: at the highest dose activity change, negative = inhibition, usual class: inhibitors; 330,000 tested, 2.3% active; AID 504467; further: potency means the concentration at half of the fitted maximal effect; nearly all actives have a fitted effect of over 55% in size
#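 Step one: seed 2,000 cells per well. Step two: pin-transfer compound or DMSO alongside 5-fluorouridine. Step three: incubate 16 hr, 37 °C, 5% CO2. Step four: add ONE-Glo, wait 30 min, read luminescence.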
# The depositor's hits bear a star; ? = inconclusive; . = no result given; ! = not active in a repeat. Compounds with a hit are over-represented: about 19% of the library has one in this group of screens. Unless noted, the call rests on the fitted dose curve; in most records, active means well fitted curve in the direction sought with a large enough effect; inconclusive means small, poorly fitted or top-dose-only effect, or another doubt; inactive means no such curve, though single readings can be large; an effect the other way counts as inactive or inconclusive. Unless noted, on the % scale 0 is the no-effect control and ±100 the full control effect.
SMILES,DT40 TDP1 no CPT,TDP1 cell CPT,HT1080 IDH1KD tx,HT1080NT lethal,IL1B secr inh,ELG1 repair inh
O=C(COC(=O)Cc1ccc(Br)cc1)NCc1ccc(F)cc1,-4.1%,-1.4%,?,17.9%,7.1,18.4%
C#CCn1c(=O)cc(C)c2ccccc21,6.3%,22.1%,7.6%,3.2%,61.7,19.5%
NNc1nc2c(-c3cccc(C(F)(F)F)c3)nnn2c2ccccc12,-106.4%,-119.1%,20.6µM*,20.6µM*,-12.1,?
COc1ccc(S(=O)(=O)N2CC(C)N(C(=O)N(C)C)C2C)cc1 (stereo unspecified),3.0%,-1.9%,6.6%,-2.3%,21.8,0.0%
CC(OC(=O)c1ccco1)C(=O)Nc1ccc(C(F)(F)F)cc1 (stereo unspecified),25.9µM*,10.3µM*,11.0%,0.6%,-8.8,6.9%
Cc1ccc(-n2cnc3cc(C(=O)NCc4ccccc4Cl)ccc32)c(C)c1,23.1µM*,23.1µM*,.,.,.,.
C/C(=N\NC(=O)c1ccc(CN(C)S(=O)(=O)c2ccc(C)cc2)cc1)c1ccc(OC(F)F)cc1,1.46µM*,?,-29.4%,-18.4%,31.5,?
CCN(CC)S(=O)(=O)c1cccc(C(=O)Nc2cc3oc4ccccc4c3cc2OC)c1,18.4µM*,16.4µM*,5.9%,2.0%,12.6,?
CC(C)NC(=O)COc1ccc(OCc2ccccc2)cc1,29.1µM*,?,-12.5%,-9.5%,23.2,-6.7%
COc1ccccc1-c1nnc(SCC(=O)Nc2c(Cl)cccc2Cl)o1,20.6µM*,18.4µM*,-14.7%,-8.4%,-9.5,-6.6%
CCCCNc1c(CCc2ccccc2)nc2nc(C)cc(C)n12,?,18.4µM*,-10.8%,-15.6%,-3.2,.
Cc1nc2cncnc2n(C2CC2)c1=O,2.7%,0.2%,.,.,.,.
COc1ccccc1CNS(=O)(=O)c1cc2c3c(c1)C(C)C(=O)N3CCC2 (stereo unspecified),?,?,-1.6%,-5.7%,33.7,-6.9%
Cn1c(-c2ccc(F)cc2)cc2onc(-c3c(F)cccc3Cl)c2c1=O,?,13µM*,4.0%,5.7%,-17.0,?
Cc1cccc2c(C(=O)N3CCN(c4ccccn4)CC3)cc(-c3cccc(Br)c3)nc12,-23.5%,?,?,-3.9%,-11.5,14.6µM*
CCN1CCN(S(=O)(=O)c2ccc(C(=O)Nc3sc4c(c3C(N)=O)CCN(CC)C4)cc2)CC1,-17.8%,?,-12.5%,-8.0%,-13.7,-12.5%
O=C(OCC(=O)N1CCN(c2ccccc2)CC1)c1ccc2ncsc2c1,-24.4%,-18.9%,1.9%,-7.0%,16.8,-18.3%
CNC(=O)c1c(NC(=O)c2ccc(S(=O)(=O)N(C)c3ccccc3)cc2)sc2c1CCN(C(C)C)C2,18.4µM*,18.4µM*,-1.3%,-4.2%,42.9,?
CC1COc2c(N3CCN(C)CC3)c(F)cc3c(=O)c(C(=O)O)cn1c23 (stereo unspecified),13µM*!,20.6µM*!,6.1%,0.9%,-21.1,.
COc1ccc(C(C(=O)NC(C)(C)C)N(C(=O)Cn2nnc3ccccc32)c2cccc(C(C)=O)c2)cc1O (stereo unspecified),-12.6%,-3.0%,14.6%,18.2%,-12.0,-8.8%
O=C1OC(C(=O)Nc2cc(C(F)(F)F)ccc2Cl)Cc2ccccc21 (stereo unspecified),-10.1%,-11.9%,.,.,.,.
OC[C@@H]1CN(Cc2ccc(Cl)cc2)C[C@H](n2cnc3c(N4CCOCC4)ncnc32)O1,-17.5%,?,2.8%,?,20.5,.
CCC1(c2ccccc2)SC(=O)NC1=O (stereo unspecified),?,1.1%,0.7%,-2.0%,8.9,.
Cc1ccc(CNC(=O)Cn2cc(S(=O)(=O)Cc3ccccc3F)c3ccccc32)cc1,?,14.6µM*,.,.,.,.
COc1cccc(N2CCN(C(=S)NCc3ccco3)CC2)c1,-18.3%,1.5%,-0.2%,-4.9%,10.2,-1.2%
SMILES,DT40 TDP1 no CPT,TDP1 cell CPT,HT1080 IDH1KD tx,HT1080NT lethal,IL1B secr inh,ELG1 repair inh
C#CCOc1ccc(-c2nnc(Nc3ccc(NC(C)=O)cc3)c3ccccc23)cc1,16.4µM*,?,.,.,.,.
CC(=O)N1CCC(C(=O)N2c3ccccc3N=C(c3ccc(C(F)(F)F)cc3)C2C(=O)NC(C)(C)C)CC1 (stereo unspecified),?,?,-7.1%,0.2%,37.8,.
CCN(C(=O)C(=O)Nc1ccc2nc3n(c(=O)c2c1)CCCCC3)c1ccc(F)cc1,?,-24.4%,.,.,.,.
Cc1cccc(C)c1Nc1c(-c2ccc(N3CCOCC3)cc2)nc2cnccn12,18.4µM*,?,-13.8%,-7.7%,2.6,-0.9%
O=C(CCCN1C(=O)C(c2ccccc2)Oc2cccnc21)NCc1ccccc1F (stereo unspecified),?,16.4µM*,-0.1%,-0.6%,-22.4,9.7%
CC(NS(=O)(=O)c1ccc2c(c1)CCN2C(=O)CCCC(=O)O)c1ccccc1 (stereo unspecified),-6.8%,3.3%,.,.,.,.
COc1cc(OC)cc(C(=O)Nc2ccc(N3CCOCC3)cc2N2CCOCC2)c1,?,-13.0%,7.6%,-0.5%,-18.0,-17.1%
C=C(c1nc2ccccc2s1)C1Cc2cccc3c2N(CCC3)C1 (stereo unspecified),0.0891µM*,0.0891µM*,.,.,.,.
Cc1cccc(C)c1NC(=O)CN1CCN(C(=O)c2cc(C3CC3)nn2-c2ccccc2)CC1,?,-24.7%,-3.5%,2.4%,-14.0,.
CCNC(=O)C1(C)CCN1CCC(=O)c1ccc(Br)cc1 (stereo unspecified),16.4µM*,20.6µM*,4.7%,13.7%,0.0,.
COc1cccc(-c2cc(C(=O)NCCc3ccc(C)cc3)[nH]n2)c1,?,3.7%,.,.,.,.
CCN(C(=O)COC(=O)c1c(NC(C)=O)sc(C)c1C)c1c(N)n(Cc2ccccc2)c(=O)[nH]c1=O,?,5.6%,-4.4%,11.3%,14.1,.
Cc1ccc(C2=CC(c3ccc(Cl)cc3)n3nc(-c4ccc(C)cc4)nc3N2)cc1 (stereo unspecified),?,32.6µM*,.,.,.,.
CCOc1cccc(CNn2cnnc2)c1OCc1ccccc1Cl,-28.6%,-18.4%,3.0%,-0.2%,-7.4,-7.0%
Fc1cccc(Cl)c1Cn1ncc2ccccc21,19.7%,-3.4%,-0.3%,9.8%,26.6,?

# From PubChem BioAssay
